Screening results deposited in PubChem by The Scripps Research Institute Molecular Screening Center.
Rows were chosen to be rich in hits. Some 2% of all compounds tested hit in one or more screens of this group.
GSTO1 inh = inhibitors of recombinant GSTO1, primary screen, counter-screen for RBBP9 inhibitor project, biochemical, fluorescence polarization; 300,000 compounds, 1.1% hits; inhibition, % at 5.96 µM; activity-based probe fluorescence polarization;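 active = inhibition above the campaign mean inhibition plus 3 SD, cut at about 35% in these data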
Fam108B counter = mouse Fam108B serine hydrolase inhibitors, primary screen, counter-screen for RBBP9 inhibitor project, biochemical, fluorescence polarization. recombinant Fam108B, FP-Rh probe fluorescence polarization. inhibition, % at 9.51 µM. 300,000 compounds, 0.33% hits. AID 1947, 2009;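 active = inhibition above the screen mean inhibition plus 3 SD, computed separately per campaign, cut at about 18% in these data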;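 also: inhibitors lower polarization as less probe binds the enzyme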
LYPLA2 inh = LYPLA2 inhibitors, primary screen, counter-screen for PME1 inhibitor project, biochemical, fluorescence polarization, FP-Rh probe ABPP | Acyl-protein thioesterase 2 (Homo sapiens), O95372 | recombinant LYPLA2 | inhibition, % at 5.9 µM | 320,000 compounds, 0.38% hits | AID 2177, 2009;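 active = inhibition above the screen-wide mean plus 3 SD, limit set per campaign, cut at about 26% in these data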
PME-1 inh = PME-1 inhibitors via competitive probe labeling, primary screen, biochemical, fluorescence polarization, FP-Rh probe, HTS; recombinant PME-1; inhibition, % at 5.9 µM; 320,000 compounds, 0.53% hits;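 active = inhibition above the campaign mean of all compounds plus 3 SD, cut at about 26% in these data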;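 also: competitive labeling of PME-1 active site by serine hydrolase directed probe; inhibitors block probe labeling so polarization falls and inhibition rises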
PREPL inh = PREPL enzyme inhibitors, primary screen, biochemical, fluorescence polarization. Prolyl endopeptidase-like (Homo sapiens), Q4J6C6. recombinant PREPL, fluorescence polarization activity-based probe. 320,000 compounds, 0.68% hits. inhibition, % at 5.96 µM; in the data active = inhibition above about 43%
Target sequence (Q4J6C6 whole entry, looked up): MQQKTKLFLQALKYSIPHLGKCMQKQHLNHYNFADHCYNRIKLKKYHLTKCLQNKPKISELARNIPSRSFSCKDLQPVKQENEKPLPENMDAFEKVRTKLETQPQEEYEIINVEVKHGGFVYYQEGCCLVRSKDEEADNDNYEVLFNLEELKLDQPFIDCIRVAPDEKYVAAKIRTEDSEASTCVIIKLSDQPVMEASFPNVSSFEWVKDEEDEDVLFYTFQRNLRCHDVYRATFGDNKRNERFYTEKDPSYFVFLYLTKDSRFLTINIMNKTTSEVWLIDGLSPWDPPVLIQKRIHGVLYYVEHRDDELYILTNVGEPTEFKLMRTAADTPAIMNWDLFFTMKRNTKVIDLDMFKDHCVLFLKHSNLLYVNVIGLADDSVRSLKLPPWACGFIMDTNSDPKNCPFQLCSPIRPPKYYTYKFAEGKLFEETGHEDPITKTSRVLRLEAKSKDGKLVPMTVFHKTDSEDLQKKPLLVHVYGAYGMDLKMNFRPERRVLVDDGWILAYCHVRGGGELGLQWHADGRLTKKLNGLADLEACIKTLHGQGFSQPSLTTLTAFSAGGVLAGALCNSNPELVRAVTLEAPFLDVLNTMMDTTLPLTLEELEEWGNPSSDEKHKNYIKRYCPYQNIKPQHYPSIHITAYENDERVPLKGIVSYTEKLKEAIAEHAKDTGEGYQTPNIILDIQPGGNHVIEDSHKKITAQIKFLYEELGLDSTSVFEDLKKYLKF
LYPLA1 inh = LYPLA1 inhibitors, primary screen, counter-screen for PME1 inhibitor project, biochemical, fluorescence polarization, FP-Rh probe ABPP. Acyl-protein thioesterase 1 (Homo sapiens), O75608. recombinant LYPLA1. inhibition, % at 5.9 µM. 320,000 compounds, 0.16% hits. AID 2174, 2009;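 active = inhibition above the mean of all tested compounds plus 3 SD, set per campaign, cut at about 14% in these data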;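 also: inhibitors block serine hydrolase probe labeling of LYPLA1 so polarization falls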
GSTO1 inh conf = GSTO1 inhibitor hit confirmation, counter-screen for RBBP9 inhibitor project, biochemical, fluorescence polarization, triplicate | shares compounds with GSTO1 inh | recombinant GSTO1, probe fluorescence polarization | inhibition, % at 5.96 µM | 2,400 compounds, 54% hits | AID 2176, 2009;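 active = inhibition above the primary screen's cutoff, its mean inhibition plus 3 SD, cut at about 35% in these data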;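 also: loss of polarization as inhibitors block binding of rhodamine sulfonate ester activity probe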
GSTO1 recomb ABPP = inhibitors of purified human GSTO1, late-stage follow-up, biochemical, gel ABPP, SE-Rh probe, percent inhibition | inhibition, % at 1 µM | shares compounds with GSTO1 inh | 130 compounds, 30% hits | recombinant GSTO1, gel ABPP SE-Rh probe fluorescence;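 active = inhibition of the enzyme GSTO1 above about 75%, limit read from the data; inactive = inhibition below that limit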
A number is an active result; n = inactive; x = not tested or not shown.

SMILES	GSTO1 inh	Fam108B counter	LYPLA2 inh	PME-1 inh	PREPL inh	LYPLA1 inh	GSTO1 inh conf	others
CC(=O)Nc1cccc(NC(=O)c2cc([N+](=O)[O-])ccc2N2CCCCC2)c1	x	x	n	n	n	n	x
COc1cccc(C2C3=C(CCCC3=O)Nc3[nH]n(-c4ccccc4)c(=O)c32)c1 (centres undefined)	n	n	n	n	n	n	x
COc1ccc(/C=C/C(=O)C23CC4CC(CC(C4)C2)C3)cc1CN1CCOCC1	n	n	n	n	n	n	x
O=C(CCS(=O)(=O)c1ccc(F)cc1)Nc1ccc(N2CCN(Cc3ccccc3)CC2)cc1	x	x	n	n	n	n	x
Cc1ccc(NC2=C(N3CCCCC3)C(=O)c3ccccc3C2=O)cc1	65.2	n	n	n	n	n	45.5
CCC(NC(=O)Nc1ccc(O)cc1)(C(F)(F)F)C(F)(F)F	57.3	n	n	n	n	n	n
Cc1cc(C(=O)N/N=C/c2ccc(-c3cccc(Cl)c3Cl)o2)n[nH]1	n	n	n	n	n	n	x
COc1ccc(OC)c(-c2cc(C(=O)Nc3ccc(F)cc3F)no2)c1	n	n	n	n	n	n	x
O=C(COC(=O)/C=C/c1ccc(F)cc1)Nc1ccc(S(=O)(=O)N2CCOCC2)cc1	x	x	x	x	n	x	x
CN1CCN(C(=O)c2ccc3c(c2)S(=O)(=O)c2ccccc2C3=O)CC1	n	n	n	n	n	n	x
CCCCn1c(N)c(S(=O)(=O)c2ccc(C)cc2)c2nc3ccccc3nc21	n	n	n	n	n	n	x
Cc1cc(C(=O)CN2C(=O)c3ccccc3S2(=O)=O)c(C)n1CC1CCCO1 (centres undefined)	73.1	n	n	n	n	n	n
CCOC(=O)c1nc(Nc2cc(C)cc(C)c2)c2ccccc2n1	n	n	n	n	n	n	x
COC1(OC)N=C(N)C2(C#N)C(c3cccc(Oc4ccccc4)c3)C12C#N (centres undefined)	64.7	n	n	n	n	n	n
O=C(CN1C(=O)c2ccc([N+](=O)[O-])cc2C1=O)NCc1ccc(C(=O)O)cc1	n	n	n	n	n	n	x
O=C(c1cccs1)[C@@H]1[C@@H]2C(=O)N(Cc3ccc4c(c3)OCO4)C(=O)[C@@H]2C2c3ccccc3C=CN21 (some centres undefined)	38	n	n	n	n	n	n
O=C(N=Nc1c(O)n(Cc2ccccc2)c2ccccc12)c1ccc(O)cc1	n	n	n	n	n	n	x
C#CCOCCOCCOCCNc1nc(N2CCN(C(=O)[C@H](CCC(=O)O)n3cc(C(N)Cc4ccc(O)cc4)nn3)CC2)nc(N2CCN(C(=O)[C@H](Cc3cc4ccccc4[nH]3)n3cc(C(N)[C@H](C)CC)nn3)CC2)n1 (some centres undefined)	n	n	n	n	n	n	x
Cc1cccc(-c2nnc(SCCOc3ccc4c(C)cc(=O)oc4c3)o2)c1	40	n	n	n	n	n	n
CN(C1=C(N2CCCCC2)C(=O)c2ccccc2C1=O)c1ccccc1	50.2	n	n	n	n	n	n
CC(C)=C1C(=O)NN(c2ccc(C)c(Cl)c2)C1=O	43.9	n	n	n	n	n	n
COc1ccccc1NC(=O)CS(=O)(=O)c1cn(CC(=O)N2CCCC2)c2ccccc12	n	n	n	n	n	n	x
CC(NC(=O)Nc1ccc(O)cc1)(C(F)(F)F)C(F)(F)F	43.8	n	n	n	n	n	n
CC(=O)Nc1ccc(S(=O)(=O)N2C(C)CCCC2C)cc1 (centres undefined)	n	n	n	n	n	n	x
COC(=O)c1cc2c(ccn2-c2ccc(F)cc2)n1CC(=O)N1CCN(C(=O)c2ccco2)CC1	n	n	n	n	n	n	x
SMILES	GSTO1 inh	Fam108B counter	LYPLA2 inh	PME-1 inh	PREPL inh	LYPLA1 inh	GSTO1 inh conf	others
c1ccc(-c2nnc(-c3ccccn3)c(-c3ccccn3)n2)nc1	n	n	n	n	n	n	x
O=C(O)Cc1cn(Cc2ccc(F)cc2)c2ccccc12	n	n	n	n	n	n	x
CCCCn1c(N)c(N(CC(C)C)C(=O)c2ccc(S(=O)(=O)N3CCC(C)CC3)cc2)c(=O)[nH]c1=O	n	n	n	n	n	n	x
Cn1c(NC(=O)c2ccc(Cl)cc2)c(-c2ccccn2)c(=O)c2ccccc21	44	n	n	n	n	n	n
NS(=O)(=O)c1ccc(NS(=O)(=O)c2ccc(NC(=O)C3CC3)cc2)cc1	n	n	n	n	n	n	x
CCOC(=O)C1=C(C)N(c2ccc(OC)cc2)C(=O)/C1=C\c1ccc(O)c(OCC)c1	56.7	n	n	n	n	n	n
COc1ccc(N2C3=C(CC4=C2CCCC4=O)C(=O)CCC3)cc1	58.0	n	n	n	n	n	n
CNc1cncc(C(=O)O)c1	n	n	n	n	n	n	x
COc1ccc(C2C(C#N)=C(N)Oc3c2c(-c2ccccc2)nn3-c2ccccc2)c(OC)c1OC (centres undefined)	47.2	n	n	n	n	n	n
COc1cc(/C=C(\C#N)C(=O)N2CCOCC2)cc(Br)c1O	n	n	n	n	n	n	x
O=C(CCl)Nc1cccc2ncccc12	69	n	n	n	n	n	77
COc1ccccc1NC1=C(N2CCCCC2)C(=O)c2ccccc2C1=O	73.5	n	n	n	n	n	54.2
O=C(/C=C/c1ccc(O)cc1)c1ccc(NC2=C(N3CCCCC3)C(=O)c3ccccc3C2=O)cc1	65.1	n	n	n	n	n	51.3
Cc1[nH][nH]c(=O)c1C(c1c(C)[nH][nH]c1=O)c1cn(Cc2ccc(Cl)c(Cl)c2)c2ccccc12	66.3	n	n	n	n	n	55.8
O=c1[nH]c2ccccc2c2oc(CCl)nc12	86.7	n	n	n	n	n	98.6	GSTO1 recomb ABPP=n
CCOC(=O)c1c2c3c(cccc3[nH]c1=O)C(=O)c1ccccc1-2	n	n	n	n	n	n	x
Cc1ccc(C)c(SCC(=O)NCC(c2ccco2)N2CCCCC2)c1 (centres undefined)	n	n	n	n	n	n	x
Cc1nn(-c2ccc(Cl)cc2)c2[nH]c(CCl)cc(=O)c12	96.5	n	n	n	n	n	97.9	GSTO1 recomb ABPP=n
O=[N+]([O-])c1ccc(Cl)c2c1C1C=CCC1C(c1ccccn1)N2 (centres undefined)	39.3	n	n	n	n	n	n
O=C(O)c1ccc(N=N/C(=N\Nc2ccc(C(=O)O)cc2)c2ccccc2)cc1	39	n	n	n	n	n	67
